# Source: PubChem BioAssay (National Center for Advancing Translational Sciences (NCATS))
# The list is not random: actives were taken first. Their share in the collection is about 6.9%.
# VDR inh = inhibitors of human vitamin D receptor; VDR-SRC2-3 peptide fluorescence polarization, 2 h; 400,000 tested, 0.93% active; Potency, µM, most hits filed as inhibitors; P11473
#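 Fluorescence polarization assay measuring small-molecule disruption of VDR binding to the coregulator peptide SRC2-3. Compounds were pin-transferred (23 nl) into the reagent mix and incubated 2 h at room temperature before reading.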
# BAZ2B inh = inhibitors of human BAZ2B bromodomain; Q9UIF8; AlphaScreen BAZ2B-H3K14Ac peptide displacement; Potency, µM (top dose mostly 114 µM), most hits filed as inhibitors; 360,000 tested, 4.4% active; AID 504333; note: nearly all actives have a fitted effect of over 60% in size
#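 BAZ2B (50 nM) with biotin-H3(5-23)K14Ac peptide (50 nM) in PBS pH 7.4, 0.01% Tween-20, preformed 30 min, then compound 30 min at room temperature; top concentration 110uM. AlphaScreen streptavidin donor/nickel chelate acceptor beads (10 ug/mL final), 20 min dark, signal read.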
# JMJD2A Tudor = JMJD2A Tudor domain (human) inhibition | O75164 | AlphaScreen JMJD2A-Tudor / H3K4me3 peptide binding | Potency, µM (top dose mostly 114 µM), usual class: inhibitors | 390,000 tested, 4.4% active | AID 504339; note: nearly all actives have a fitted effect of over 50% in size
# Target sequence (O75164 whole entry, looked up, the tested form may be a part): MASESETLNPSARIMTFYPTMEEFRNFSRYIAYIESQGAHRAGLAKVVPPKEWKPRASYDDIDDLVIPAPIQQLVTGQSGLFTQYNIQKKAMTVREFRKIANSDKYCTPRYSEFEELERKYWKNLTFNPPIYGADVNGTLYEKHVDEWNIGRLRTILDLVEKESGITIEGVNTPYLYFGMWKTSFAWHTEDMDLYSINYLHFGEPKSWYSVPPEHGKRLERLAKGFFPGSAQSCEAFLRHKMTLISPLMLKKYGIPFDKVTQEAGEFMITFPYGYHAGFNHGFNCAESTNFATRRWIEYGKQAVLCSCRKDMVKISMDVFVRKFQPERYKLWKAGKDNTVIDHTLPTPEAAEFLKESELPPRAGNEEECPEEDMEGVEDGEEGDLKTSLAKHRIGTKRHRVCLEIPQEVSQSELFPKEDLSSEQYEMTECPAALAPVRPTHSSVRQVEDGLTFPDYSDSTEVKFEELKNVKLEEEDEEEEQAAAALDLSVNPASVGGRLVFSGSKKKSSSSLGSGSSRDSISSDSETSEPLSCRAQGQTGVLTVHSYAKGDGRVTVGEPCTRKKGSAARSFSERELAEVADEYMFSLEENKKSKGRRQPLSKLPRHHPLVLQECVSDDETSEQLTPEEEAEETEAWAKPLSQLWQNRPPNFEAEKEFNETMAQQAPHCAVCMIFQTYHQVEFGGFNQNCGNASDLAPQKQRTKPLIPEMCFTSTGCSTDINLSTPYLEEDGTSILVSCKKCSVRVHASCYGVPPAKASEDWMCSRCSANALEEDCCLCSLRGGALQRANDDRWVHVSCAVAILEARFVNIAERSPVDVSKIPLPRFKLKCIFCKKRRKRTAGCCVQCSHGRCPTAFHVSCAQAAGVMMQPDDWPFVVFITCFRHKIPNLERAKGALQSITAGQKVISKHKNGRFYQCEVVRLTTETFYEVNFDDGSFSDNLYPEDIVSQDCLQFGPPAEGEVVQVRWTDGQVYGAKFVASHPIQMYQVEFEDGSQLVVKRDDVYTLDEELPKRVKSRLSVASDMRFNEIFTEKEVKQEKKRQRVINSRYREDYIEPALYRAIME
# L3MBTL1 inh = blocks human L3MBTL1. Q9Y468. AlphaScreen L3MBTL1–H3K9me1 peptide binding. Potency, µM (top dose mostly 57.1 µM), actives largely listed as inhibitors. 230,000 tested, 0.66% active; note: nearly all actives have a fitted effect of over 60% in size
#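 L3MBTL1 (50 nM) pre-complexed 30 min with biotinylated H3(1-15)K9me1 peptide (75 nM), then compounds added for 30 min at room temperature; AlphaScreen streptavidin donor/nickel chelate acceptor beads (10 ug/mL final) read after 30 min dark incubation.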
# HP1b binding inh = inhibitors of HP1-beta chromodomain binding to methylated histone tails; P83916; AlphaScreen HP1-beta / biotin-H3K9me3 peptide binding; Potency, µM (titrated, usually from 114 µM), most hits filed as inhibitors; 390,000 tested, 0.56% active; note: nearly all actives have a fitted effect of over 70% in size
#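 AlphaScreen: HP1-beta (50 nM) preformed 30 min with biotin-H3(1-18)K9me3 peptide (50 nM) in PBS pH 7.4, 0.01% Tween-20. Compound added for 30 min at RT, then streptavidin donor/nickel chelate acceptor beads (10 ug/mL) for 30 min.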
# PLK1 PBD inh = PLK1 (human) polo-box domain binding inhibition; P53350; Plk1 PBD binding of FITC phosphopeptide, fluorescence polarization; Potency, µM, hits mostly inhibitors; 360,000 tested, 2.8% active; note: series mostly up to about 57 µM; nearly all actives have a fitted effect of over 65% in size
# Numbers stand for hits; - = inactive; ? = inconclusive; . = not tested or not shown; ! = not confirmed by another sample; [ ] = another dose, or the depositor's remark. Calls come from the whole dose curve; as a rule, active = well fitted curve in the direction sought with a large enough effect; inconclusive = small, poorly fitted or top-dose-only effect, or another doubt; inactive = no such curve, though single readings can be large; an effect the other way counts as inactive or inconclusive.
SMILES,VDR inh,BAZ2B inh,JMJD2A Tudor,L3MBTL1 inh,HP1b binding inh,PLK1 PBD inh
Cc1cc(C)cc(NC(=O)C(=O)NCC(c2cccnc2)N2CCN(c3ccccc3)CC2)c1 (stereo unspecified),-,-,-,.,-,.
Cc1cc(C)c(Nc2cc(S(=O)(=O)O)c(N)c3c2C(=O)c2ccccc2C3=O)c(C)c1,?,5.6µM,7.9µM,16µM,?,24µM
O=[N+]([O-])c1ccc(C(=S)N2CCCC2)cc1,-,?,-,-,-,21µM
O=C(CSc1ccccc1C(=O)O)NC1CCCCCC1,-,-,10µM,-,-,-
CCCCOc1cccc(NC(=O)CSc2nncn2C)c1,-,-,-,-,-,-
COc1ccc(NC(=O)CN2C(=O)/C(=C3\SC(=S)N(CCC(=O)O)C3=O)c3ccccc32)cc1,-,-,?,.,-,10.6µM
CC(C)(C)OC(=O)CC(=O)NNC(=O)c1cc2ccccc2[nH]1,.,.,-,.,.,.
CC(C)=CCC1C(=O)N(c2ccccc2)N(c2ccccc2)C1=O,25µM,.,.,.,.,.
O=C(Nc1cccc(C(F)(F)F)c1)c1scc2c1OCCO2,-,-,50.1µM,-,-,?
Cc1c(C(=O)NCC(c2ccco2)N(C)C)oc2c(Cl)cccc12 (stereo unspecified),-,50µM,?,-,?,-
CCOC(=O)c1c(C)oc2c1c1c(c3ccccc32)OCN(CCCC(=O)O)C1,89.1µM,?,?,-,-,10.6µM
Cc1ccc2nc3c(cc2c1)CN(Cc1ccco1)C(=NCC1CCCO1)S3 (stereo unspecified),?,-,56µM,-,?,27µM
COc1cccc(/C=C2\SC(=S)N(N3C(=O)CCCC3=O)C2=O)c1,-,25µM,-,-,?,-
Cc1onc(-c2c(Cl)cccc2Cl)c1NC(=O)NNc1ccccc1,-,-,-,-,-,-
COc1cc(-c2nnc(SCC(=O)N3c4ccccc4Sc4ccccc43)o2)cc(OC)c1OC,-,-,-,-,-,-
COc1ccc(C(=O)NC2CCCCCCC2)cc1OC,-,.,-,.,-,-
Cc1ccc(OCCN2C(=O)c3ccccc3C2=O)c([N+](=O)[O-])c1,-,-,-,-,-,-
C[C@]12c3[nH]c4cc(-c5ccco5)ccc4c3CCN1C(=O)[C@@H](CC(=O)NCCC1=CCCCC1)C[C@@H]2C(=O)N1CCCCC1,?,.,?,?,-,21µM
Cc1[nH]n(-c2ccccc2)c(=O)c1/C=N/Nc1nncc(-c2ccccc2)n1,-,4.5µM,3.5µM,25µM,-,-
COc1cccc(Nc2ncc3nc(-c4cccs4)c(=O)n(C[C@H]4CCCO4)c3n2)c1,-,.,.,.,.,.
Cc1ccc(S(=O)(=O)CCc2nc3ccccc3s2)cc1,-,-,-,-,-,24µM
Cc1ccc(S(=O)(=O)Nc2cccc(C(=O)NCC(C)(C)N3CCOCC3)c2)cc1F,-,-,-,-,-,-
O=C(Nc1ccc(S(=O)(=O)N2CCCCC2)cc1)c1cccnc1Cl,-,-,-,-,-,-
CCOc1cc(C2c3c(oc4ccccc4c3=O)C(=O)N2Cc2ccc3c(c2)OCO3)ccc1O (stereo unspecified),-,-,-,.,-,.
COc1ccc(OC)c(CN2CCN(Cc3cc(OC)c(OC)c(OC)c3)CC2)c1,-,79.4µM,22.4µM,-[2.29 µM],?,-
SMILES,VDR inh,BAZ2B inh,JMJD2A Tudor,L3MBTL1 inh,HP1b binding inh,PLK1 PBD inh
CO[C@H]1C[C@@H]2CC[C@@H](C)[C@@](O)(O2)C(=O)C(=O)N2CCCC[C@H]2C(=O)OC([C@H](C)C[C@@H]2CC[C@@H](O)[C@H](OC)C2)CC(=O)[C@H](C)/C=C(\C)[C@@H](O)[C@@H](OC)C(=O)[C@H](C)C[C@H](C)/C=C/C=C/C=C/1C (stereo partly specified),44.7µM!,.,.,.,.,.
Cc1cccc(-c2cc(C(=O)NCc3ccccn3)c3ccccc3n2)c1,-,-,-,-,-,-
Cc1cc2c(cc1C)/C(=N/NC(=O)c1ccccn1)CCC2,-,50µM,-,-,-,-
O=c1oc2ccccc2nc1/C=C(O)/C=C/c1ccc(F)cc1,-,50.1µM,?,?,-,-
O=S(=O)(Nc1ccon1)c1ccc(F)c(F)c1,-,-,-,.,-,-
Clc1ccc(-c2nc3ncccn3c2Nc2ccc3c(c2)OCO3)cc1,-,-,-,-,-,-
Cc1ccc(Nc2n[nH]c(=S)s2)cc1F,?,.,-,.,-,?
O=C(Nc1nc(N2C(=O)c3ccccc3C2=O)n(-c2ccccc2)n1)c1ccccc1,-,?,?,-,-,-
O=P(c1ccccc1)(c1ccccc1)c1nc(-c2ccccc2)oc1N1CCOCC1,-,?,-,-,-,-
COc1ccccc1CNC(=O)CCNS(=O)(=O)c1ccc2[nH]c(=O)oc2c1,-,-,40µM,.,-,34µM
Cc1ccc(NC(=O)Cn2nc(C(F)(F)F)c3c2CCCC3)cc1,-,-,-,.,-,.
COc1ccc(-n2nnnc2S(=O)(=O)Cc2ccc(C(=O)O)cc2)cc1,?,-,-,-,-,29.9µM
CCc1ccc(-n2c(=O)c3c4c(sc3n(CC(=O)N3CCCCC3CC)c2=O)CCC4)cc1 (stereo unspecified),-,-,-,.,-,.
C/C(=N\Nc1ccccn1)c1ccc(S(=O)(=O)NCc2ccco2)cc1,-,50µM,-,-,?,-
COC(=O)c1ccc(CN2C(=O)c3ccccc3C2=O)cc1,-,-,-,-,-,-
COc1ccc(NC(=O)Cn2c(=O)n(Cc3ccccc3OC)c(=O)c3cccnc32)cc1Cl,-,-,-,.,-,.
COc1ccc(N(CC(=O)Nc2ccc(C)c(C)c2)S(=O)(=O)c2ccc(C)cc2)cc1OC,-,-,-,.,-,.
CCN1C(=NCC(C)C)N[C@@H](c2ccccc2)[C@H](C(=O)OC)[C@H]1C,.,-,.,.,.,.
O=C(O)c1ncc(Cl)c(Cl)c1Cl,-,-,50µM!,-,-,-
c1c[nH]c(CN2CCN(Cc3ncc[nH]3)CC2)n1,-,.,14.1µM,.,-,-
O=C(COC(=O)c1ccc(O)cc1)Nc1ncc(Cl)cc1Cl,-,79.4µM,-,?,-,-
CSc1ccc(C2C(C(=O)c3ccco3)=C(O)C(=O)N2c2nnc(SC)s2)cc1 (stereo unspecified),?,?,7.1µM,.,-,?
COc1cc2c(C(=O)N3CCN(c4cccc(Cl)c4)CC3)cn(CC(C)C)c(=O)c2cc1OC,-,-,?,.,-,-
CCCCC[C@@H]1[C@H]2[C@H]3C(=O)N(c4ccccc4)C(=O)[C@H]3CC(=O)[C@H]2[C@H](c2ccccc2)N1S(=O)(=O)c1ccc(C)cc1,.,.,.,.,.,-
